The AC50 is the midpoint of the concentration-response curve, whichever way the signal moves.

The values that follow come from PubChem BioAssay (EPA / NIEHS).

Experiment [1] concerns the target rat Serotonin, 5-Hydroxytryptamine Receptor 1 (5HT1), Non-Selective Binding, Htr1a (gene 24473) (UniProt P19327). Description: NVS_GPCR_r5HT1_NonSelective: NovaScreen (NVS) G Protein-Coupled Receptor Assay for rat Serotonin, 5-Hydroxytryptamine Receptor 1 (5HT1), Non-Selective Binding (AID 2283286). In outline:
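Rat cortical membranes, radioligand displacement, 1 h incubation, read by filter scintillation. Primary screen in duplicate at 25 uM. Hits (e.g. ≥30% inhibition) went to concentration-response up to 50 uM, fitted as loss of binding versus DMSO.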

Experiment [2] deals with Muscarinic acetylcholine receptor M3 (Homo sapiens) (UniProt P20309). Description: NVS_GPCR_hM3: NovaScreen (NVS) G Protein-Coupled Receptor Assay for human Muscarinic, M3 Receptor (AID 2283272). Put shortly:
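Radioligand displacement binding on human M3 receptor in CHO-derived membranes, 1 h incubation, filter-based scintillation counting. Primary screen in duplicate at 25 uM; actives followed up in concentration series; loss of signal versus DMSO.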

The target in experiment [3] is Neuropeptide Y receptor type 2 (Homo sapiens) (UniProt P49146). Kind of experiment: NVS_GPCR_hNPY2: NovaScreen (NVS) G Protein-Coupled Receptor Assay for human Neuropeptide Receptor Y2 (NPY2) (AID 2283277). Put shortly: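 Radioligand binding on membranes extracted from SK-N-MC cells, cell-free, read 1 h after dosing by filter-based scintillation counting. Loss of signal vs DMSO. Primary screen in duplicate at 25 uM; actives followed up in concentration-response up to 50 uM.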
Sequence of Neuropeptide Y receptor type 2 (Homo sapiens) (P49146 whole entry, looked up): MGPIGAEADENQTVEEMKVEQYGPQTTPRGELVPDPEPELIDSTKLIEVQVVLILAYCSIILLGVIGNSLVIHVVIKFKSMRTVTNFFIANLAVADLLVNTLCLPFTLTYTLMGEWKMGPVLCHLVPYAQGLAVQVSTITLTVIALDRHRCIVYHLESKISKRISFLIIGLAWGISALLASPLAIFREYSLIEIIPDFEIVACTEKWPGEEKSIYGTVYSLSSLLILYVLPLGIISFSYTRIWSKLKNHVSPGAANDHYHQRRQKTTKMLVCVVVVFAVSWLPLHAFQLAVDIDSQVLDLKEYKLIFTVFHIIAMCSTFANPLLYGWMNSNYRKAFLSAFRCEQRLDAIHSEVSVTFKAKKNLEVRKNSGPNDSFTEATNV

The target of experiment [4] is human Neurotensin Receptor (NTS), NTSR1 (gene 4923) (UniProt P30989). Description: NVS_GPCR_hNTS: NovaScreen (NVS) G Protein-Coupled Receptor Assay for human Neurotensin Receptor (NTS) (AID 2283279). In outline:
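Radioligand displacement on human NTSR1 protein from CHO cells, cell-free, 1 h, filter-based scintillation counting. Primary screen at 25 uM in duplicate; hits rerun in concentration-response up to 50 uM.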

Experiment [5] concerns the target Muscarinic acetylcholine receptor M1 (Homo sapiens) (UniProt P11229). Description: NVS_GPCR_hM1: NovaScreen (NVS) G Protein-Coupled Receptor Assay for human Muscarinic, M1 Receptor (AID 2283270). In outline:
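Cell-free radioligand displacement using membrane protein extracted from CHO cells, read by filter-based scintillation counting 1 h after dosing. Loss of bound signal fitted versus DMSO; primary screen single concentration 25 uM in duplicate, actives followed by concentration series.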

Experiment [6] addresses human Neurokinin, NK2 Receptor, TACR2 (gene 6865) (UniProt P21452). Description: NVS_GPCR_hNK2: NovaScreen (NVS) G Protein-Coupled Receptor Assay for human Neurokinin, NK2 Receptor (AID 2283278).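 Also: actives reduce bound radioligand signal relative to DMSO baseline.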 In outline:
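CHO-derived membrane protein, radioligand displacement, filter scintillation read at 4 h post-dose. Single-point 25 uM in duplicate, then concentration series for actives; DMSO as negative control.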

For experiment [7], the target named is mouse Cholecystokinin, CCK1 Receptor (CCKA), Cckar (gene 12425) (UniProt O08786). Description: NVS_GPCR_mCCKAPeripheral: NovaScreen (NVS) G Protein-Coupled Receptor Assay for mouse Cholecystokinin, CCK1 Receptor (CCKA) (AID 2283285). Put shortly:
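Radioligand competitive displacement on mouse pancreatic membranes, 2 h incubation; filter-based scintillation counting, loss of signal versus DMSO. Single-concentration screen at 25 uM in duplicate, actives retested in concentration-response up to 50 uM.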

Experiment [8] deals with rabbit Platelet Activating Factor Receptor (PAF), gene 100354046. Description: NVS_GPCR_rabPAF: NovaScreen (NVS) G Protein-Coupled Receptor Assay for rabbit Platelet Activating Factor Receptor (PAF) (AID 2283287). Put shortly: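 Rabbit platelet membrane preparation; radioligand displacement read by filter-based scintillation counting 1 h after dosing, loss of signal versus DMSO. Primary screen in duplicate at 25 uM, actives followed up in concentration series.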

Experiment [9] has as its target human Neuropeptide Receptor Y1 (NPY1), NPY1R (gene 4886) (UniProt P25929). Description: NVS_GPCR_hNPY1: NovaScreen (NVS) G Protein-Coupled Receptor Assay for human Neuropeptide Receptor Y1 (NPY1) (AID 2283276). In outline: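 Cell-free radioligand binding using receptor extracted from SK-N-MC cells, 1 h incubation, filter-based scintillation counting. Primary screen single concentration 25 uM in duplicate; actives followed in concentration series. Loss of bound signal scored versus DMSO.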

The target in experiment [10] is human Histamine 1 Receptor (H1), HRH1 (gene 3269) (UniProt P35367). Kind of experiment: NVS_GPCR_hH1: NovaScreen (NVS) G Protein-Coupled Receptor Assay for human Histamine 1 Receptor (H1) (AID 2283268). Put shortly: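 Cell-free radioligand displacement at human H1 receptor, 1 h, filter scintillation counting; primary screen 25 uM in duplicate, hits in concentration series; loss of binding fitted vs DMSO.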
Sequence of human Histamine 1 Receptor (H1), HRH1 (gene 3269) (P35367 whole entry, looked up): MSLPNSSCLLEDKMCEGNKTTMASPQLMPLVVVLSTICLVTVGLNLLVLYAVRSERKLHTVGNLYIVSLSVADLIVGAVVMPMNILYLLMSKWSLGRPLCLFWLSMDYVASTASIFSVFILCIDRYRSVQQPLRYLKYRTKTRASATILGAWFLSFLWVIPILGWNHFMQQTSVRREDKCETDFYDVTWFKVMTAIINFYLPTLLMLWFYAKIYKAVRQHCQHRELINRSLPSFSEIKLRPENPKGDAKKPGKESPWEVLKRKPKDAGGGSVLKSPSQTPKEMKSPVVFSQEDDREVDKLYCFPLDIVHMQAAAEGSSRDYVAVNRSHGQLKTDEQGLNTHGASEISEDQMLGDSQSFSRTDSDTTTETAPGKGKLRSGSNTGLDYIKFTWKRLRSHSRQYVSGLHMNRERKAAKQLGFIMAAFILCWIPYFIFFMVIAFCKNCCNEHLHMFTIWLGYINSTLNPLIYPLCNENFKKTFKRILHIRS

The target in experiment [11] is human Purinergic Receptor P2Y, P2RY1 (gene 5028) (UniProt P47900). Kind of experiment: NVS_GPCR_hPY2: NovaScreen (NVS) G Protein-Coupled Receptor Assay for human Purinergic Receptor P2Y (AID 2283281). In outline: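 Cell-free radioligand binding using U937-derived protein, 1 h after dosing, filter-based scintillation counting. Screened in duplicate at 25 uM; actives rerun as concentration-response up to 50 uM; loss of signal versus DMSO.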

The target in experiment [12] is human Thromboxane A2 Receptor (TXA2), TBXA2R (gene 6915) (UniProt P21731). Kind of experiment: NVS_GPCR_hTXA2: NovaScreen (NVS) G Protein-Coupled Receptor Assay for human Thromboxane A2 Receptor (TXA2) (AID 2283282).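 Also: actives reduce bound radioligand signal relative to DMSO baseline.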 Put shortly:
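Human platelet-derived receptor preparation incubated with test chemical and radiolabelled ligand for 1 hour, cell-free. Bound label was separated by filtration and counted; displacement relative to DMSO controls gave activity, screened at 25 uM, then titrated.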

Experiment [13] deals with Muscarinic acetylcholine receptor M2 (Homo sapiens) (UniProt P08172). Description: NVS_GPCR_hM2: NovaScreen (NVS) G Protein-Coupled Receptor Assay for human Muscarinic, M2 Receptor (AID 2283273). Put shortly:
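CHO membrane prep, radioligand + test compound, 1 h; filtration, scintillation count. Screen 25 uM duplicate → conc. series for actives. Readout: decrease in binding vs DMSO control.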

Experiment [14] deals with human Muscarinic, M4 Receptor, CHRM4 (gene 1132) (UniProt P08173). Description: NVS_GPCR_hM4: NovaScreen (NVS) G Protein-Coupled Receptor Assay for human Muscarinic, M4 Receptor (AID 2283274). In outline:
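Cell-free radioligand displacement using CHO-derived human M4 receptor protein, 1 h after dosing; bound radioactivity by filtration and scintillation counting. Primary screen single 25 uM duplicate, actives followed in concentration series.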

Experiment [15] has as its target human Dopamine Receptor D2 (DRD2), DRD2 (gene 1813) (UniProt P14416). Kind of experiment: NVS_GPCR_hDRD2s: NovaScreen (NVS) G Protein-Coupled Receptor Assay for human Dopamine Receptor D2 (DRD2) (AID 2283266). In outline: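 Radioligand displacement used human DRD2 membranes extracted from CHO cells and was read by filter-based scintillation counting after 1.5 hours. Primary screening was in duplicate at 25 uM. Loss of signal versus DMSO was fitted, with concentration series in follow-up.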

The target of experiment [16] is human Leukotriene B4 Receptor 1 (LTB4-BLT1), LTB4R (gene 1241) (UniProt Q15722). Description: NVS_GPCR_hLTB4_BLT1: NovaScreen (NVS) G Protein-Coupled Receptor Assay for human Leukotriene B4 Receptor 1 (LTB4-BLT1) (AID 2283271). In outline: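 Radioligand displacement binding on receptor extracted from human neutrophils, cell-free, 1 h after dosing; filter-based scintillation counting. Primary screen in duplicate at 25 uM, actives retested in concentration-response up to 50 uM; loss of signal versus DMSO.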

The target of experiment [17] is human Vasopressin 1A Receptor (V1A), AVPR1A (gene 552) (UniProt P37288). Kind of experiment: NVS_GPCR_hV1A: NovaScreen (NVS) G Protein-Coupled Receptor Assay for human Vasopressin 1A Receptor (V1A) (AID 2283284). Put shortly: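 Cell-free radioligand displacement on human platelet preparations, 1.5 h incubation, filter-based scintillation counting. Chemicals first tested in duplicate at 25 uM; actives then run in concentration-response up to 50 uM, loss of signal fitted against DMSO.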
Sequence of human Vasopressin 1A Receptor (V1A), AVPR1A (gene 552) (P37288 whole entry, looked up): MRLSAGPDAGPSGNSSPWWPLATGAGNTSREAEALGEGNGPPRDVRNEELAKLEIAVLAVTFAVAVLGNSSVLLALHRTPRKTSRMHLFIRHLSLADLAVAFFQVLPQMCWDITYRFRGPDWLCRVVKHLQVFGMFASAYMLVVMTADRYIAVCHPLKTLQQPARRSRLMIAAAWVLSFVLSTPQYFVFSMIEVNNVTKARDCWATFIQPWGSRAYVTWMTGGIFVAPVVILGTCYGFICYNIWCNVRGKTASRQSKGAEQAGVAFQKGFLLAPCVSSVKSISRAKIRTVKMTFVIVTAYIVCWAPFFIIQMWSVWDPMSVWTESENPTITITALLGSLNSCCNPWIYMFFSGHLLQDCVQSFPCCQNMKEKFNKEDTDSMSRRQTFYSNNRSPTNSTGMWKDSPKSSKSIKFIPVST

SMILES strings stand for the structures. Results filed as inconclusive are left out. Activity calls are given as the source filed them. The calls were made as follows: active = hit-call score of the fitted dose curve at least 0.9, where 1 is the maximum; inconclusive = response in the unintended direction; inactive = score below 0.9.

Sequence of human Muscarinic, M4 Receptor, CHRM4 (gene 1132) (P08173 whole entry, looked up): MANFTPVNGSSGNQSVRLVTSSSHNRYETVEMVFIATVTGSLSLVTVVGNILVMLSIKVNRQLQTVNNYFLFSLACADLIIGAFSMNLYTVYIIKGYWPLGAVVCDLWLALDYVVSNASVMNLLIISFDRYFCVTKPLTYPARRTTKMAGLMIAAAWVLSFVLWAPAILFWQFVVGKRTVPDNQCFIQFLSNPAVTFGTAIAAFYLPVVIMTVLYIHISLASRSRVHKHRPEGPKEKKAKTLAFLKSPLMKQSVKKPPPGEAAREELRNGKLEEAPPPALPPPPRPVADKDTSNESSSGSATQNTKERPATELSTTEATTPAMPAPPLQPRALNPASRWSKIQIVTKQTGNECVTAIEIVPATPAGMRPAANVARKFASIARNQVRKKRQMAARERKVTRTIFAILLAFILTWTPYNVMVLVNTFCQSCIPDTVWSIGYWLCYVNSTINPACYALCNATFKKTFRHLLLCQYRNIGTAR
Sequence of Muscarinic acetylcholine receptor M3 (Homo sapiens) (P20309 whole entry, looked up): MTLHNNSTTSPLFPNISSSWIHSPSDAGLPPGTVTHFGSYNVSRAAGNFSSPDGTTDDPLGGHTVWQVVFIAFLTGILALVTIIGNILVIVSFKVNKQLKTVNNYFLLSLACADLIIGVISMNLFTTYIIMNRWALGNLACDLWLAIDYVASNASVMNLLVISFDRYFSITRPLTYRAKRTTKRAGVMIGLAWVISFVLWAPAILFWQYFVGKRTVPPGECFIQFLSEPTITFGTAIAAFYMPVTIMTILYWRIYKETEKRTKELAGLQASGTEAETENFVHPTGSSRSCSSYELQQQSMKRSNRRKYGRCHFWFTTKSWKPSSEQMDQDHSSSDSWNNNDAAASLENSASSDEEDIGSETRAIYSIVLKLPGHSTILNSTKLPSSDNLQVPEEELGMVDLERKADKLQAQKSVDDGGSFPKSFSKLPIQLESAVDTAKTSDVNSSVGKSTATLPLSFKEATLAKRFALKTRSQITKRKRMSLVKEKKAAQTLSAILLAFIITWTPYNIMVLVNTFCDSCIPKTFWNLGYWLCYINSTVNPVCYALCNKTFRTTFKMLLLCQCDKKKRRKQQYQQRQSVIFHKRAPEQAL
Sequence of rat Serotonin, 5-Hydroxytryptamine Receptor 1 (5HT1), Non-Selective Binding, Htr1a (gene 24473) (P19327 whole entry, looked up): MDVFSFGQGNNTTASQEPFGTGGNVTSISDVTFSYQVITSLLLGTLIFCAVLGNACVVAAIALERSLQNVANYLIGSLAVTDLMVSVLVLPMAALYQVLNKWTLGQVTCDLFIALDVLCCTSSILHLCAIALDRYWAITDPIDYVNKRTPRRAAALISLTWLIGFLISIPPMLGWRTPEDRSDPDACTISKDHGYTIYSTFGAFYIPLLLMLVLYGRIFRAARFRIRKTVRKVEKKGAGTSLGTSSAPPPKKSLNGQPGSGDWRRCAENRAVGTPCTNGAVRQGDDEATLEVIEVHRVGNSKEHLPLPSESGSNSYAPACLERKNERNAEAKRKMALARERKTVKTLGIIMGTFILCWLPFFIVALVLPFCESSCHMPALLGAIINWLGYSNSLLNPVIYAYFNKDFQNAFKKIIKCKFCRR
Sequence of human Neurotensin Receptor (NTS), NTSR1 (gene 4923) (P30989 whole entry, looked up): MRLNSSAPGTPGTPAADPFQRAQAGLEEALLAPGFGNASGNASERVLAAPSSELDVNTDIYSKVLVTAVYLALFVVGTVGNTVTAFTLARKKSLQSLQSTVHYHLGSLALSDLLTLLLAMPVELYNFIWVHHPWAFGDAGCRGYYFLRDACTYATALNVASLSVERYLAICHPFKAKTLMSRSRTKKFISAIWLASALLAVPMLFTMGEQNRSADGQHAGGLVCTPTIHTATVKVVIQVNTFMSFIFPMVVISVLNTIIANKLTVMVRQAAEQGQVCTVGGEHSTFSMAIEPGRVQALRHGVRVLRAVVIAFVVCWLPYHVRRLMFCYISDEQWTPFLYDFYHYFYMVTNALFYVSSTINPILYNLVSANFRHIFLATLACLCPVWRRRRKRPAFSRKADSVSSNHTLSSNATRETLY
Sequence of human Neurokinin, NK2 Receptor, TACR2 (gene 6865) (P21452 whole entry, looked up): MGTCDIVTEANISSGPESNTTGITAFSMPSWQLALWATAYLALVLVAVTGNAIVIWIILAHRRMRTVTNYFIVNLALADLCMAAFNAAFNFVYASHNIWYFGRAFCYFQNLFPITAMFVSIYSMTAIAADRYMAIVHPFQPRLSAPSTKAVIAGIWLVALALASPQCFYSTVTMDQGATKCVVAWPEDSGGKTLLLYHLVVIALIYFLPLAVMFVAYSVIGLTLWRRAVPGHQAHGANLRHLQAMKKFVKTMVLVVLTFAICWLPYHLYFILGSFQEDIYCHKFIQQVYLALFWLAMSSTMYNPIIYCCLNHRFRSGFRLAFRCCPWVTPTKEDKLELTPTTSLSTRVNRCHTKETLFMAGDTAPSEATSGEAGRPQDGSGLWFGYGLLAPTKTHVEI
Sequence of mouse Cholecystokinin, CCK1 Receptor (CCKA), Cckar (gene 12425) (O08786 whole entry, looked up): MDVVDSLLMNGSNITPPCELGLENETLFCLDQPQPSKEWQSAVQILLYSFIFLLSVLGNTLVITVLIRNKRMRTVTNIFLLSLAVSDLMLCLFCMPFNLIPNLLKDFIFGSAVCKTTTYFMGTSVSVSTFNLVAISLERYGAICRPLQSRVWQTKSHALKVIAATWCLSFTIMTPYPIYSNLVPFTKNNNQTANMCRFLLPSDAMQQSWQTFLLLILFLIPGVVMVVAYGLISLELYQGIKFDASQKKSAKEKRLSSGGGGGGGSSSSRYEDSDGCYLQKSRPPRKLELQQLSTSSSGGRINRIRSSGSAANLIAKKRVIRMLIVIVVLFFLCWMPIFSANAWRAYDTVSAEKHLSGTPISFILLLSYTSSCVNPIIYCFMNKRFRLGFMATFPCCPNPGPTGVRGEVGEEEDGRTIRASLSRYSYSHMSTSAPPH
Sequence of human Thromboxane A2 Receptor (TXA2), TBXA2R (gene 6915) (P21731 whole entry, looked up): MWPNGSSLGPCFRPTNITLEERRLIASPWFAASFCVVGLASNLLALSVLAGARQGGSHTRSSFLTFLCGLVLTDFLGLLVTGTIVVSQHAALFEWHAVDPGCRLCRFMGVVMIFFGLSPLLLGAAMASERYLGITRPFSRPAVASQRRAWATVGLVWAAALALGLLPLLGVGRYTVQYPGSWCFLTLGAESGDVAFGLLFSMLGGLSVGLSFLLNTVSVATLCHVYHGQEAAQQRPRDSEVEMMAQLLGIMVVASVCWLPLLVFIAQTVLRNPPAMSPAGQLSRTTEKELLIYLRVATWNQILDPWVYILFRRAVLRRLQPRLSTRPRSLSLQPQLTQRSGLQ
Sequence of Muscarinic acetylcholine receptor M2 (Homo sapiens) (P08172 whole entry, looked up): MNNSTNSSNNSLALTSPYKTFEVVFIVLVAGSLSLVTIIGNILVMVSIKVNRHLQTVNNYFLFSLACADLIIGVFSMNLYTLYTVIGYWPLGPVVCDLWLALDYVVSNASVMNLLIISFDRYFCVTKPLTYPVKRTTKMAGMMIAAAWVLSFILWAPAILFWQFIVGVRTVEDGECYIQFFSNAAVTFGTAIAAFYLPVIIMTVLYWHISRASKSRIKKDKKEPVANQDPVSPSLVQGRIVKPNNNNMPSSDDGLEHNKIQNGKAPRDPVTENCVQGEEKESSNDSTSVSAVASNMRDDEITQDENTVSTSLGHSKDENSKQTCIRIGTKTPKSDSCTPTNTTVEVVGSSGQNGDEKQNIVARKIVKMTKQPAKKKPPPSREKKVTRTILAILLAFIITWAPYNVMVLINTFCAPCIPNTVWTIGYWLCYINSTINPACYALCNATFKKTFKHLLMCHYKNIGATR

In the case of `CCC(=O)Nc1ccc(Cl)c(Cl)c1`, the result in experiment [1] was inactive. For `CN1COCN(Cc2cnc(Cl)s2)C1=N[N+](=O)[O-]`, the molecule was called inactive in experiment [2] and in [3]. On to `CCOP(=S)(OCC)Oc1cc(C)nc(C(C)C)n1`, for which the call in experiment [4] and in [1] was inactive. Turning to `C#CCC1=C(C)C(OC(=O)C2C(C=C(C)C)C2(C)C)CC1=O` (stereo not given), the results for the AC50 in experiment [5], in experiment [2] and in [8] were 11 µM (active), 7.59 µM (active) and 10.9 µM (active), respectively. Besides, the call in experiment [6] and in [7] was inactive. On to `N#CSCSC#N`, for which the AC50 in experiment [9] is 12.6 µM (active). `CCOP(=O)(SC(C)CC)N1CCSC1=O` (stereo not given): the outcome in [10] was inactive. Regarding `CN(C)[C@@H]1C(=O)C(C(N)=O)=C(O)[C@@]2(O)C(=O)C3=C(O)c4c(O)cccc4[C@@](C)(O)[C@H]3[C@H](O)[C@@H]12`, the result in experiment [11] and in experiment [12] was inactive. Regarding `CCOP(=O)(NC(C)C)Oc1ccc(SC)c(C)c1` (stereo not given), the molecule was classed as inactive in experiment [5]. For the molecule `C[Si](Cn1cncn1)(c1ccc(F)cc1)c1ccc(F)cc1`, the AC50 was 11.6 µM (active) in experiment [2], 14.4 µM (active) in [14], 25 µM (active) in [7] and 6.38 µM (active) in [8]. Also, the molecule was classed as inactive in [13]. For `CN(C)C(=O)Nc1cccc(C(F)(F)F)c1`, the molecule was classed as inactive in [15], in experiment [10] and in experiment [1]. As for `CNC(=O)ON=C(C)SC`, the outcome in experiment [8] was inactive.

Turning to `COc1ccc(C(=CC(=O)N2CCOCC2)c2ccc(Cl)cc2)cc1OC`, the outcome in [16] was inactive. Turning to `CCC(=NOC/C=C/Cl)C1=C(O)CC(C2CCOCC2)CC1=O` (stereo not given), in [17], the outcome was inactive. On to `CC(C)[C@H](C(=O)O[C@H](C#N)c1cccc(Oc2ccccc2)c1)c1ccc(Cl)cc1`, for which the AC50 in experiment [6] is 4.82 µM (active). As for `FC(F)C(F)(F)OCC(Cn1cncn1)c1ccc(Cl)cc1Cl` (stereo not given), the outcome in experiment [14] and in experiment [12] was inactive. Consider `CC1=NNC(=O)N(/N=C/c2cccnc2)C1`, for which the outcome in [14] and in [4] was inactive. For the molecule `Nc1nc(N)nc(NC2CC2)n1`, in [3], the outcome was inactive. As to `CC1(C(=O)Nc2ccc(O)c(Cl)c2Cl)CCCCC1`, the AC50 in experiment [6] was 3.04 µM (active). Regarding `CCOP(=S)(OCC)Oc1ccc([N+](=O)[O-])cc1`, the AC50 was 5.42 µM (active) in experiment [2] and 7.24 µM (active) in [14]. As for `CCCCOC(=O)[C@@H](C)Oc1ccc(Oc2ccc(C#N)cc2F)cc1`, the outcome in experiment [4] and in experiment [8] was inactive.

For `COc1cccc(C(=O)NN(C(=O)c2cc(C)cc(C)c2)C(C)(C)C)c1C`, the AC50 in [2] was 0.429 µM (active). For the same molecule, the result in [13] and in [17] was inactive.
